Consider 25 molecules from ChEMBL document CHEMBL2218924, “A broad activity screen in support of a chemogenomic map for kinase signalling research and drug discovery” (Biochem J, 2013).

For test [1], the target named is Mitogen-activated protein kinase 10 (Homo sapiens) (UniProt P53779). The conditions noted are these: at 10 µM.
Test [2] addresses Vascular endothelial growth factor receptor 2 (Homo sapiens) (UniProt P35968). Conditions: at 1 µM.
For test [3] the target is unchanged. Conditions: at 10 µM.
In test [4] the target is LIM domain kinase 1 (Homo sapiens) (UniProt P53667). Conditions: at 1 µM.
Chain of LIM domain kinase 1 (Homo sapiens) (P53667 whole entry, looked up, the tested form may be a part): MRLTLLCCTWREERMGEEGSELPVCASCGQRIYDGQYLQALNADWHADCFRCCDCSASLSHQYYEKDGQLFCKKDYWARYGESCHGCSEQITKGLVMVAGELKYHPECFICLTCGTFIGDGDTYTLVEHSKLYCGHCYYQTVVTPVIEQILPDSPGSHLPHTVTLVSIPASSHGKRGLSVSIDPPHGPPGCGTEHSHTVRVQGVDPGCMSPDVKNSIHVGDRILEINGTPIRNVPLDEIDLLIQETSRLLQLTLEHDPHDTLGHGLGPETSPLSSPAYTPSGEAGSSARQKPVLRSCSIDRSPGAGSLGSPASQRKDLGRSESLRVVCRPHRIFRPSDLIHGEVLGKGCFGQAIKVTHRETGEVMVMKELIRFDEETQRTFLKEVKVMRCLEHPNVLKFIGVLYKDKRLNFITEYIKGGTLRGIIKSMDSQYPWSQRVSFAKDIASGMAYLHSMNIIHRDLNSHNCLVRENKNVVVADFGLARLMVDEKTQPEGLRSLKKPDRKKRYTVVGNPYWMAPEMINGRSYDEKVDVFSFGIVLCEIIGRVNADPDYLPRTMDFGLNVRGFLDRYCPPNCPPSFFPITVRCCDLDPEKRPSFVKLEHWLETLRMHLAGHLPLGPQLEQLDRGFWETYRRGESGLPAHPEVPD
Test [5] shares this target. Conditions: at 10 µM.
Test [6] concerns the target Serine/threonine-protein kinase 10 (Homo sapiens) (UniProt O94804). Conditions: at 1 µM.
Test [7] has the same target. The conditions noted are these: at 10 µM.
Test [8] deals with Tyrosine-protein kinase Lck (Homo sapiens) (UniProt P06239). Conditions: at 1 µM.
Chain of Tyrosine-protein kinase Lck (Homo sapiens) (P06239 2-509 limits assumed): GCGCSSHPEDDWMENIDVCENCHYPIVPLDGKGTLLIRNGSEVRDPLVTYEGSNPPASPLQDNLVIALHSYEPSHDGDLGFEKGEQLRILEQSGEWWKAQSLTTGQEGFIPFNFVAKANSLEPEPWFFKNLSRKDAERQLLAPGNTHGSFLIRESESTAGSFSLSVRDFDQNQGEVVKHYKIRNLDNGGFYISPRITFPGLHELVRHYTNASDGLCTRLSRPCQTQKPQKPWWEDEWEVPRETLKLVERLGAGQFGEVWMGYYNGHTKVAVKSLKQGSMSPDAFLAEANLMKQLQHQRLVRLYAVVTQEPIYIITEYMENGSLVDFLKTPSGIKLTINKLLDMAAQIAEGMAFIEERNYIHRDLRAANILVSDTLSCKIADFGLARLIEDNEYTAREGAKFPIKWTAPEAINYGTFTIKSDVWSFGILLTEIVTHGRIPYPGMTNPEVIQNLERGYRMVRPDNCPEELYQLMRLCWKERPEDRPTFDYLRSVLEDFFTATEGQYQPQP
For test [9], the target named is T1, Serine/threonine-protein kinase STK11 (Homo sapiens) (UniProt Q15831).
T1 sequence (whole entry): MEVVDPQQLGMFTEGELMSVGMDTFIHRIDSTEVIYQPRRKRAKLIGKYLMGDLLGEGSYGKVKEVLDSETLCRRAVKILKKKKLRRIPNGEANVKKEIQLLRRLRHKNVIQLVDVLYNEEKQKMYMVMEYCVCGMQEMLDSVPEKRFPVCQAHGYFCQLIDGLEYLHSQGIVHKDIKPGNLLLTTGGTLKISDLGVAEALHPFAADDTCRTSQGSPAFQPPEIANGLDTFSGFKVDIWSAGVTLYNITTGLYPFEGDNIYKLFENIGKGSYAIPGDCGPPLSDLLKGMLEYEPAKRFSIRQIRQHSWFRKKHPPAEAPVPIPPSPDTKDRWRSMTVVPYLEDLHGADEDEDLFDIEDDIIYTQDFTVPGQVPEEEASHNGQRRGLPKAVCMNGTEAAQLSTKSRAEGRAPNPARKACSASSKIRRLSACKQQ
The conditions noted are these: at 1 µM.

Test [10] concerns the target T1, Serine/threonine-protein kinase STK11 (Homo sapiens). Conditions: at 10 µM.

Chain of Serine/threonine-protein kinase 10 (Homo sapiens) (O94804 whole entry, looked up): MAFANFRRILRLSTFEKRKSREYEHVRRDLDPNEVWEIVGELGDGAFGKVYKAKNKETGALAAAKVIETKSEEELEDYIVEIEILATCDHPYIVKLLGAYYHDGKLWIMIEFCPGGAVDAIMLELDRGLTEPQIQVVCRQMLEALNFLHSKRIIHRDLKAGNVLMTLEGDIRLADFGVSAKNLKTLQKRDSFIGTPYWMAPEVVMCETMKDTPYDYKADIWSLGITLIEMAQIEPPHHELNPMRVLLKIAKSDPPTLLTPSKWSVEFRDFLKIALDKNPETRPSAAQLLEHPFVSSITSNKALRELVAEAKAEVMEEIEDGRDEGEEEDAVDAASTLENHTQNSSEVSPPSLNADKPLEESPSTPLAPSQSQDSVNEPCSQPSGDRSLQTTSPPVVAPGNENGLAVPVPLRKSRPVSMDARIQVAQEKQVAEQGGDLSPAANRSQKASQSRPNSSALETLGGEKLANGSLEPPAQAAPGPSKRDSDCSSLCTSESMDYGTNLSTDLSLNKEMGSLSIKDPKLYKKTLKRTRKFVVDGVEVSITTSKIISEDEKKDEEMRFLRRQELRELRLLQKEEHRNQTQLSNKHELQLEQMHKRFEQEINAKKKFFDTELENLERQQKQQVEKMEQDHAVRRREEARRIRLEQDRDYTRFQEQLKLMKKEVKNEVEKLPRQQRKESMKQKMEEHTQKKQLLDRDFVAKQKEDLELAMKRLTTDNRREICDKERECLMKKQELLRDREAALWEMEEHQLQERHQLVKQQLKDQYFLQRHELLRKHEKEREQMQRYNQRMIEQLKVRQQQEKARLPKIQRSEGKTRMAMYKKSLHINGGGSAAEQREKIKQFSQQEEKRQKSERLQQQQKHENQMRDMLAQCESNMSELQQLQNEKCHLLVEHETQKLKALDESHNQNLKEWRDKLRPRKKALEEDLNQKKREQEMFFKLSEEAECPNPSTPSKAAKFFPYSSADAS
Chain of Mitogen-activated protein kinase 10 (Homo sapiens) (P53779 whole entry): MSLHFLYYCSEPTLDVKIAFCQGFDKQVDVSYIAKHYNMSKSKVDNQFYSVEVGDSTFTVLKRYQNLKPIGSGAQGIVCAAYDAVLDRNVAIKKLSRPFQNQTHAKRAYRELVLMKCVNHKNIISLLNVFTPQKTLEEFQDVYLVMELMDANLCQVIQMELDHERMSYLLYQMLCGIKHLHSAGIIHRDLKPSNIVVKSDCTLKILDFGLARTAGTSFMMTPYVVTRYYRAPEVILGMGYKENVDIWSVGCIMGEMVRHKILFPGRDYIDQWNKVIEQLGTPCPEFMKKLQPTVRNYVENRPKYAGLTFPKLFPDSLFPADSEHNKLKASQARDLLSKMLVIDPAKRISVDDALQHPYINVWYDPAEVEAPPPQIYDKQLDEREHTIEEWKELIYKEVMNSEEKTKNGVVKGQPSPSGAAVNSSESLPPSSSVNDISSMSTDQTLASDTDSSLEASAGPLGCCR
Chain of Vascular endothelial growth factor receptor 2 (Homo sapiens) (P35968 whole entry): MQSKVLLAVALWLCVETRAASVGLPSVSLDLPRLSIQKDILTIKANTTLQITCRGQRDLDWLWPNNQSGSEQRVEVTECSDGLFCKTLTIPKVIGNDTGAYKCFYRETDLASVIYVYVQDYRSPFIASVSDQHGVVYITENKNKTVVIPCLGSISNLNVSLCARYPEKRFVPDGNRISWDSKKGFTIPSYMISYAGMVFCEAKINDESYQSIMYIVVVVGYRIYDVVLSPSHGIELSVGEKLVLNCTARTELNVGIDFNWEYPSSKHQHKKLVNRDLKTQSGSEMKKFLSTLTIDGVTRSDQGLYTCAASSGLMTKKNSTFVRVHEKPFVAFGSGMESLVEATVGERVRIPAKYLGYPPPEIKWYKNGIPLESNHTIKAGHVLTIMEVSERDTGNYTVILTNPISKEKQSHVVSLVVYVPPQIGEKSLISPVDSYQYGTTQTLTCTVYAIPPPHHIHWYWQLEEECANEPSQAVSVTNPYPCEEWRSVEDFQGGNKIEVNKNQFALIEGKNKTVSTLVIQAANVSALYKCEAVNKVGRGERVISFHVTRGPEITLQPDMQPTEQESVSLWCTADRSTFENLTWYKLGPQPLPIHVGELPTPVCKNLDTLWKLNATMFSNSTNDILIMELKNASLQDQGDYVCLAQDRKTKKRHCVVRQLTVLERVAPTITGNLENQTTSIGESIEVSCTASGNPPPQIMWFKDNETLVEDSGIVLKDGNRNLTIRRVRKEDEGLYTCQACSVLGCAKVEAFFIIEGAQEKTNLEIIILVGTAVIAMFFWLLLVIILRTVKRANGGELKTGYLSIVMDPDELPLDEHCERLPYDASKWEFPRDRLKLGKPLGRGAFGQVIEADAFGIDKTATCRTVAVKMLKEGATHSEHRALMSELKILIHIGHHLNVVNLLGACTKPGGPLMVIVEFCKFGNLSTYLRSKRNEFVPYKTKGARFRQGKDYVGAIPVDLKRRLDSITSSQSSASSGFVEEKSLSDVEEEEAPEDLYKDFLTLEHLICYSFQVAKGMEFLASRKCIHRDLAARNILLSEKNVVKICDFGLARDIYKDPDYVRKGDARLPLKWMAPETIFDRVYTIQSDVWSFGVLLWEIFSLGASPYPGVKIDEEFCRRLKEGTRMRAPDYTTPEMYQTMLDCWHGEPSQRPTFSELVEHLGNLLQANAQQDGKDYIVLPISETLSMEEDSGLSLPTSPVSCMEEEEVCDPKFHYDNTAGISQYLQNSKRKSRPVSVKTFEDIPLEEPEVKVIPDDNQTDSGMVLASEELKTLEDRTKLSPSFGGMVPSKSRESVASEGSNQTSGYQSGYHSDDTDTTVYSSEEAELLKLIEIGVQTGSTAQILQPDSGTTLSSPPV

On to `CCN(CC)CCNC(=O)c1c(C)[nH]c(/C=C2\C(=O)Nc3ccc(Cl)cc32)c1C`, for which the residual activity in [1] came out at 75%; in [2], 2%; in test [3] it was 1%; in [4], 99%; in test [5], 44%; in test [6], 15%. Also, the residual activity in [7] came to 5%; in [8], 12%.
Take `O=C1NC(=O)c2c1c1c3ccccc3[nH]c1n1cncc21`: the residual activity in test [1] is 11%; in test [2] it was 10%; in test [3], 8%; in test [4], 71%; in test [5], 48%; in test [9], 84%. The residual activity in test [10] came out at 62%; in [6], 70%; in test [7], 58%; in [8], 61%.
`COc1ccc2c(c1)c(C1=C(c3c[nH]c4ccccc34)C(=O)NC1=O)cn2CCCN(C)C`: the residual activity in [1] turned out to be 37%; in test [2], 28%; in [3], 3%; in [4], 99%; in test [5], 65%; in [9], 101%. Moreover, the residual activity in [10] was 99%; in test [6] it was 54%; in [7], 22%.
With `CCCCc1c(-c2ccc(OC)cc2)[nH]c2nccnc12`, the residual activity was determined as 41% in test [1]; 73% in test [2]; 68% in test [3]; 50% in [4]; 57% in test [5]; 108% in test [9]. Moreover, the figures for the residual activity in [10], in test [7] and in test [8] were 101%, 110% and 55%, respectively.
Consider `CN(C)S(=O)(=O)c1ccc2c(c1)/C(=C/c1cc3c([nH]1)CCCC3)C(=O)N2`, for which the residual activity in [1] was 81%; in test [2], 51%; in test [3], 40%; in test [4] it was 90%; in test [5], 77%; in [9] it was 99%. Also, the residual activity in [10] worked out at 96%; in test [6], 63%; in test [7], 78%.
`Nc1ncnc2c1c(-c1ccc(Oc3ccccc3)cc1)cn2C1CCCC1`: the residual activity is 81% in test [1]; 24% in test [2]; 3% in [3]; 72% in [4]; 13% in test [5]; 105% in test [9]. For the same molecule, the residual activity in test [10] is 91%; in [6], 73%; in test [7], 38%; in [8], 1%.
`CC(C)(C)n1nc(Cc2cccc3ccccc23)c2c(N)ncnc21`: the residual activity in test [1] was -1%; in test [2], 69%; in test [3], 14%; in test [4] it was 101%; in test [5], 69%; in test [9] it was 91%. For the same molecule, the residual activity was 61% in test [10], 80% in test [6], 41% in test [7] and 36% in test [8].
For the molecule `CC(C)c1nn(-c2c(Cl)cccc2Cl)c2nc(Cc3ccc(OCCO)cc3)[nH]c(=O)c12`, the residual activity in [1] was 29%; in test [2] it was 98%; in test [3], 89%; in test [4], 102%; in test [5] it was 84%; in [9], 90%. For the same molecule, the residual activity in test [10] turned out to be 48%; in [6] it was 55%; in test [7], 55%; in test [8] it was 104%.
As for `CCCC(=O)Oc1ccc2[nH]c(C(=O)c3cc4ccccc4[nH]3)cc2c1`, the residual activity in [1] worked out at 69%; in [2], 94%; in test [3], 70%; in [4] it was 98%; in test [5] it was 80%; in [9] it was 98%. For the same molecule, the residual activity in test [10] came to 96%; in test [6], 85%; in test [7], 96%; in [8], 89%.
Turning to `CCOc1nc(NC(=O)Cc2cc(OC)ccc2OC)cc(N)c1C#N`, the residual activity in [1] was -2%.
Turning to `Nc1nc(Nc2ccc(S(N)(=O)=O)cc2)nn1C(=O)c1c(F)cccc1F`, the residual activity in test [1] worked out at 12%; in test [2], 33%; in [3] it was 4%; in [4], 12%; in test [5], 2%; in test [9], 99%. Also, the residual activity is 95% in test [10], 17% in [6], 6% in [7] and 58% in [8].
Take `COc1cc2c(cc1OC)-c1n[nH]c(Nc3cccc(F)c3)c1C2`: the residual activity turned out to be 33% in [1]; 75% in [2]; 25% in test [3]; 13% in [4]; 2% in test [5]; 59% in test [6]. In addition, the residual activity in test [7] stood at 37%.
For the molecule `O=C(CCCc1ccc(-c2ccccc2F)cc1)Nc1ccc(O)cc1`, the residual activity came out at 94% in test [1]; 110% in test [2]; 108% in [3]; 96% in [4]; 85% in test [5]; 100% in [9]. Also, the residual activity in test [10] stood at 97%; in test [6], 112%; in test [7], 94%; in [8], 99%.
Consider `COc1cc2ncnc(Nc3cccc(Cl)c3)c2cc1OC`, for which the residual activity turned out to be 50% in [1]; 60% in test [2]; 16% in test [3]; 111% in test [4]; 41% in test [5]; 100% in [9]. Besides, the residual activity in test [10] turned out to be 101%; in test [6], 24%; in [7], 8%; in test [8] it was 52%.
In the case of `CC(C)(C)c1nc2c3ccc(F)cc3c3c(=O)[nH]ccc3c2[nH]1`, the residual activity in test [1] is -7%; in [2], 65%; in test [3] it was 24%; in [4] it was 98%; in test [5], 63%; in [6] it was 72%. Besides, the residual activity in test [7] was found to be 32%.
Consider `CCCCc1c(-c2ccc(O)cc2)[nH]c2nccnc12`, for which the residual activity in test [1] was found to be 23%; in test [2] it was 77%; in test [3], 42%; in test [4], 64%; in test [5], 53%; in [10], 73%. In addition, the residual activity in [6] stood at 80%; in test [7], 90%; in test [8], 48%.
`O=C(NC(NC(=S)Nc1ccc(F)c([N+](=O)[O-])c1)C(Cl)(Cl)Cl)C(c1ccccc1)c1ccccc1` (centres undefined): the residual activity turned out to be 79% in test [1]; 104% in test [2]; 102% in test [3]; 90% in [4]; 75% in test [5]; 98% in test [9]. Also, the values for the residual activity in [10] and in [8] were 103% and 95%, respectively.
As for `Cn1sc(=O)n(Cc2ccccc2)c1=O`, the residual activity in test [1] came out at 94%; in test [2] it was 99%; in test [3], 91%; in [4] it was 86%; in [5], 79%; in test [9], 97%. For the same molecule, the residual activity in [10] turned out to be 93%; in test [6] it was 95%; in [7], 95%.
Turning to `c1ccc(-c2cnc(Nc3ccc(OCCN4CCCC4)cc3)s2)cc1`, the residual activity in test [1] was 36%; in [2], 10%; in test [3], 4%; in [4] it was 64%; in [5] it was 16%; in test [9] it was 108%. Besides, the residual activity in test [10] was 103%; in [6], 75%; in test [7], 55%; in test [8] it was 58%.
As to `O=c1cc(N2CCOCC2)oc2c1ccc1ccccc12`, the residual activity in [1] came to 70%; in [2], 103%; in [3], 87%; in [4], 108%; in test [5], 92%; in [9], 102%. The residual activity in test [10] was 93%; in test [6], 98%; in [7], 91%.
With `O=c1cc(N2CCNCC2)oc2c(-c3ccccc3)cccc12`, the residual activity in test [1] turned out to be 89%; in test [2], 100%; in test [3], 89%; in test [4], 92%; in test [5], 86%; in [9], 97%. For the same molecule, the results for the residual activity in [10], in test [6] and in test [7] were 92%, 95% and 89%, respectively.
In the case of `O=C(O)/C=C/c1cc(Br)c(Br)c(Br)c1Br`, the residual activity in [1] came to 46%; in test [2], 99%; in [3], 81%; in test [4], 105%; in test [5], 71%; in test [9], 93%. The residual activity turned out to be 38% in test [10], 94% in [6], 58% in test [7] and 77% in test [8].
Regarding `CCN1/C(=C/C(C)=O)Sc2ccc(OC)cc21`, the residual activity in [1] worked out at 64%.
Regarding `Nc1ncnc2c1cnn2-c1ccccc1`, the residual activity in test [1] worked out at 70%; in [2] it was 102%; in test [3] it was 83%; in test [4] it was 99%; in test [5], 67%; in test [9] it was 96%. The residual activity was 98% in test [10], 98% in test [6] and 85% in test [7].
Consider `O=C1Nc2ccc(Cl)cc2/C1=C/c1cc(Cl)c(O)c(Cl)c1`, for which the residual activity in test [1] stood at 32%; in [2], 13%; in test [3], 1%; in test [4], 88%; in [5], 42%; in test [9], 91%. Moreover, the residual activity turned out to be 86% in test [10], 67% in [6], 47% in test [7] and 95% in test [8].
